Shown is part of a subset that was picked to be rich in hits.
Vaccinia mCherry: inhibitors of vaccinia virus infection (mCherry reporter signal); Vaccinia virus mCherry reporter infection, fluorescence; hit rate 0.63% among 310,000; Potency, µM (top dose mostly 36.5 µM), for the others: at the top dose activity change, negative = inhibition, hits mostly inhibitors; calls by dose curve; tested in A549 cells; also: potency is read from the fitted curve at half-maximal effect; % is scaled to controls: 0 for no effect and ±100 for the full control effect; nearly all actives have a fitted effect of over 35% in size
Lassa entry inh: Lassa virus entry inhibition. Lassa virus pseudotype entry inhibition, cell reporter. Potency, µM (highest dose often 37.9 µM), for inactives: top-dose activity change, negative = inhibition, most hits filed as inhibitors. hit rate 1.2% among 300,000; calls by dose curve; tested in HEK293 cells; also: potency is read from the fitted curve at half-maximal effect; % is scaled to controls: 0 for no effect and ±100 for the full control effect; nearly all actives have a fitted effect of over 50% in size
Cycloheximide cs: counter-screen hit for Shiga toxin inhibitors, cycloheximide. max response, %. hit rate 12% among 300,000. cell reporter, cycloheximide protein synthesis inhibition counterscreen; in the data active = max response mostly above about 13%, no sharp cut-off; inactive = mostly below about 14%; also: read at 38.3 µM for the half of the compounds with a filed dose; 0% is about no effect
Vaccinia Venus: vaccinia inhibition (Venus reporter); hit rate 0.46% among 330,000; Potency, µM (top dose mostly 36.5 µM), for the others: top-dose activity change, negative = inhibition, usual class: inhibitors; AID 720580; Vaccinia virus Venus reporter expression, fluorescence; calls by dose curve; tested in A549 cells; also: potency is read from the fitted curve at half-maximal effect; % is scaled to controls: 0 for no effect and ±100 for the full control effect; nearly all actives have a fitted effect of over 30% in size
Shiga inhibitor: blocks Shiga toxin action in Vero cells; Vero cells, Shiga toxin protein synthesis inhibition reporter; inhibition, % at 38.7 µM; hit rate 9.2% among 290,000; AID 2315; in the data active = inhibition mostly above about 28%, no sharp cut-off; inactive = mostly below about 43%; also: 0% is about no effect
Marburg entry inh: blocks Marburg virus binding to or entry into cells | Marburg virus pseudotyped entry inhibition, cell reporter | Potency, µM (series often up to 37.8 µM), for the others: at the top dose activity change, negative = inhibition, usual class: inhibitors | hit rate 1.8% among 300,000; calls by dose curve; tested in HEK293 cells; also: potency is read from the fitted curve at half-maximal effect; % is scaled to controls: 0 for no effect and ±100 for the full control effect
* hit, by the source's call; [ ] = remark or other dose.

Screening CCCC(=O)Nc1ccc(N2CCCCC2)cc1 returned Vaccinia mCherry -22.8%, Lassa entry inh 15.5%, Cycloheximide cs 25.1*, Vaccinia Venus -8.2%, Shiga inhibitor 110.5* and Marburg entry inh inconclusive.
For Cc1ccccc1N=Nc1c(C)[nH]n(-c2ccccc2)c1=O the results were Vaccinia mCherry -7.2%, Lassa entry inh 3.1%, Cycloheximide cs -4.0, Vaccinia Venus -10.2%, Shiga inhibitor 8.3 and Marburg entry inh 15.2%[46.1 µM].
Screening COc1ccc(-c2nnc(Nc3nc4c(OC)cccc4s3)o2)cc1 returned Lassa entry inh -9.3%, Cycloheximide cs -3.9, Shiga inhibitor -5.1 and Marburg entry inh 0.3%.
Screening CCOC(=O)CCc1c(C)c2ccc(OC3CCCCC3=O)cc2oc1=O (centres undefined) returned Vaccinia mCherry inactive, Lassa entry inh 31.4%, Cycloheximide cs 21.1*, Vaccinia Venus -7.7%, Shiga inhibitor 27.2 and Marburg entry inh -3.2%.
Oc1ccc(-c2csc(Nc3ccccn3)n2)cc1 was read as Vaccinia mCherry inconclusive, Lassa entry inh 14.6%[46.1 µM], Cycloheximide cs 43.2*, Vaccinia Venus -4.8%, Shiga inhibitor 122.0* and Marburg entry inh inconclusive.
COc1ccc(C2C=C(c3ccccc3)Nc3nnnn32)cc1 (centres undefined) was read as Vaccinia mCherry -5.7%, Lassa entry inh inconclusive, Cycloheximide cs 21.1*, Vaccinia Venus 5.1%, Shiga inhibitor 53.1* and Marburg entry inh 18.0%.
`Cc1cccc(C(=O)Nc2ccc(OCc3cc(=O)n4ccc(C)cc4n3)cc2)c1` gave Vaccinia mCherry -8.2%, Lassa entry inh 12.8%[46.1 µM] and Vaccinia Venus -8.3%.
For CC1(C(=O)N2CCC(CC3CC(c4ccc(Cl)cc4)=NO3)(C(=O)NCC3CCCCC3)CC2)CC1 (centres undefined) the results were Vaccinia mCherry inactive, Cycloheximide cs -1.0, Vaccinia Venus inconclusive and Shiga inhibitor -3.7.
For CCOc1ccccc1NC(=O)Cc1coc2cc(C)ccc12 the results were Lassa entry inh -10.5%, Cycloheximide cs 7.8, Vaccinia Venus -25.1%, Shiga inhibitor 5.8 and Marburg entry inh -16.0%[46.1 µM].
`CCC1CN(C(=O)N2CCC(C(=O)O)CC2)c2cc(C)ccc2O1` (centres undefined) gave Vaccinia mCherry -6.2%, Lassa entry inh 12.9%[46.1 µM], Vaccinia Venus -3.5% and Marburg entry inh inconclusive.
Screening O=C(Nc1ccc(-c2nc3ccccc3[nH]2)cc1)c1ccc2c(c1)OCO2 returned Vaccinia mCherry -8.7%, Lassa entry inh -18.5%, Cycloheximide cs 28.3*, Vaccinia Venus inconclusive, Shiga inhibitor 20.6 and Marburg entry inh inconclusive.
O=C(Cc1cccs1)NCCc1ccc(Cl)cc1 was read as Cycloheximide cs -1.8 and Shiga inhibitor -10.0.
O=C(CCC(=O)Nc1ccccc1)NNC(=O)c1ccccc1Cl was read as Lassa entry inh 0.4%, Cycloheximide cs 6.5, Shiga inhibitor 8.2 and Marburg entry inh 5.0%.
`O=C1NCCN1Cc1ccccc1F` gave Lassa entry inh 1.6%, Cycloheximide cs -3.9, Shiga inhibitor -8.1 and Marburg entry inh -22.0%.
CSc1ccc(NC(=O)Nc2cccn(Cc3ccccc3)c2=O)cc1 was read as Vaccinia mCherry -22.5%, Lassa entry inh inconclusive, Cycloheximide cs 28.9*, Vaccinia Venus inconclusive, Shiga inhibitor 63.5* and Marburg entry inh inconclusive.
`CCCCCn1c(N)c(C(=O)NCCN2CCOCC2)c2nc3ccccc3nc21` gave Lassa entry inh inconclusive, Cycloheximide cs 6.0, Vaccinia Venus inconclusive, Shiga inhibitor -2.0 and Marburg entry inh inconclusive.
For CCN(CC(=O)Nc1c(F)cccc1F)C(=O)c1n[nH]c2ccccc12 the results were Cycloheximide cs 5.5 and Shiga inhibitor -11.6.
For Cc1cc(C(F)F)n2nc(C(=O)Nc3c(F)cc(F)cc3Br)nc2n1 the results were Lassa entry inh 13.8%, Cycloheximide cs -2.7, Vaccinia Venus -18.1%, Shiga inhibitor -5.9 and Marburg entry inh 12.7%[46.1 µM].
COC(=O)c1ccc(COc2ccc(/C=N/Nc3cccc(C(=O)O)c3)cc2)cc1 was read as Cycloheximide cs 83.8* and Shiga inhibitor 108.8*.
For CCCC(=O)Nc1cc(C)c(NC(=O)c2cccs2)cn1 the results were Vaccinia mCherry -1.4%, Lassa entry inh 8.9%, Cycloheximide cs 13.9, Vaccinia Venus -3.1%, Shiga inhibitor -8.9 and Marburg entry inh 4.0%[46.1 µM].
CCCC(=O)Nc1nc2ccc(OCC)cc2s1 was read as Vaccinia mCherry -6.0%, Lassa entry inh inconclusive, Cycloheximide cs 46.4*, Vaccinia Venus -20.5%, Shiga inhibitor 72.7* and Marburg entry inh inconclusive.
Screening C#CCCCO/N=C1\C[C@@H](O)[C@@H](O)[C@@H]2[C@@H]3C(=O)N(C[C@@H]4CCCO4)C(=O)[C@@H]3CC[C@@H]12 returned Marburg entry inh 3.5%[14.2 µM].
`N/C(=N\OC(=O)N1CCOCC1)c1ccccc1` gave Vaccinia mCherry inactive, Lassa entry inh 11.6µM*, Cycloheximide cs 23.3*, Vaccinia Venus -25.9%, Shiga inhibitor 31.5 and Marburg entry inh inconclusive.
`NC(=O)c1ccccc1OCCOc1ccc(Br)cc1` gave Vaccinia mCherry -5.8%, Lassa entry inh -29.6%[46.1 µM], Cycloheximide cs 17.2*, Vaccinia Venus inconclusive, Shiga inhibitor 56.5* and Marburg entry inh inconclusive.
Screening CC1Oc2ccccc2C=C1/C=N/NC(=O)c1ccccc1 (centres undefined) returned Vaccinia mCherry -21.5%, Lassa entry inh inconclusive, Cycloheximide cs 18.4, Vaccinia Venus -4.7%, Shiga inhibitor 24.7 and Marburg entry inh inconclusive.
For COc1ccc(NC(=O)c2cccs2)cn1 the results were Vaccinia mCherry -13.7%, Lassa entry inh inconclusive, Cycloheximide cs 25.9*, Vaccinia Venus 6.9%, Shiga inhibitor 61.5* and Marburg entry inh 7.4%[46.1 µM].
Screening CCn1c(SCC(=O)NCc2ccco2)nnc1-c1ccc(N(C)C)cc1 returned Vaccinia mCherry -20.9% and Vaccinia Venus -15.7%.
C=CCNc1ncnc2c1[nH]c1ccccc12 was read as Lassa entry inh -13.1%, Cycloheximide cs 10.2*, Vaccinia Venus -17.9%, Shiga inhibitor 12.9 and Marburg entry inh -23.6%.
Nc1nonc1N/N=C\c1ccccc1 was read as Vaccinia mCherry -25.1%, Lassa entry inh -7.2%, Cycloheximide cs -4.7, Vaccinia Venus -17.0%, Shiga inhibitor 4.7 and Marburg entry inh -3.5%.
O=C(Nc1ccncc1)c1cccs1 was read as Vaccinia mCherry inactive, Lassa entry inh -6.7%, Cycloheximide cs -3.2, Vaccinia Venus -11.6%, Shiga inhibitor -7.9 and Marburg entry inh 1.8%[46.1 µM].
Screening O=C(Nc1ccc([N+](=O)[O-])cc1)c1cc(Cl)sc1Cl returned Cycloheximide cs 16.7 and Shiga inhibitor 27.4*.
Screening OCC[C@H]1C[C@@H](O)[C@H](O)[C@@]2(Cc3ccccc3CO2)O1 returned Vaccinia mCherry inactive and Vaccinia Venus -0.7%.

High-throughput results as filed in PubChem BioAssay.
